This note sets out measurements from PubChem BioAssay AID504617 (Sanford-Burnham Center for Chemical Genomics, 2011).

The other results are listed elsewhere or left out. Unmarked numbers belong to inactive results. The source made the active and inactive calls.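 The calls were made as follows: active = mean activity change at or below -40%, meaning activation of 40% or more, at 20 µM; inactive = the rest.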

For this assay, the target named is Apoptotic protease-activating factor 1 (Homo sapiens) (UniProt O14727). As to the kind of experiment: enhancers of apoptosome-driven caspase-3 activity – biochemical, fluorescence, DEVD-Rh110, 20 µM, confirmation (AID 504617). Conditions: reconstituted apoptosome caspase-3 activity, at 20 µM, active compounds read low.
Apoptotic protease-activating factor 1 (Homo sapiens), sequence (O14727 whole entry, looked up): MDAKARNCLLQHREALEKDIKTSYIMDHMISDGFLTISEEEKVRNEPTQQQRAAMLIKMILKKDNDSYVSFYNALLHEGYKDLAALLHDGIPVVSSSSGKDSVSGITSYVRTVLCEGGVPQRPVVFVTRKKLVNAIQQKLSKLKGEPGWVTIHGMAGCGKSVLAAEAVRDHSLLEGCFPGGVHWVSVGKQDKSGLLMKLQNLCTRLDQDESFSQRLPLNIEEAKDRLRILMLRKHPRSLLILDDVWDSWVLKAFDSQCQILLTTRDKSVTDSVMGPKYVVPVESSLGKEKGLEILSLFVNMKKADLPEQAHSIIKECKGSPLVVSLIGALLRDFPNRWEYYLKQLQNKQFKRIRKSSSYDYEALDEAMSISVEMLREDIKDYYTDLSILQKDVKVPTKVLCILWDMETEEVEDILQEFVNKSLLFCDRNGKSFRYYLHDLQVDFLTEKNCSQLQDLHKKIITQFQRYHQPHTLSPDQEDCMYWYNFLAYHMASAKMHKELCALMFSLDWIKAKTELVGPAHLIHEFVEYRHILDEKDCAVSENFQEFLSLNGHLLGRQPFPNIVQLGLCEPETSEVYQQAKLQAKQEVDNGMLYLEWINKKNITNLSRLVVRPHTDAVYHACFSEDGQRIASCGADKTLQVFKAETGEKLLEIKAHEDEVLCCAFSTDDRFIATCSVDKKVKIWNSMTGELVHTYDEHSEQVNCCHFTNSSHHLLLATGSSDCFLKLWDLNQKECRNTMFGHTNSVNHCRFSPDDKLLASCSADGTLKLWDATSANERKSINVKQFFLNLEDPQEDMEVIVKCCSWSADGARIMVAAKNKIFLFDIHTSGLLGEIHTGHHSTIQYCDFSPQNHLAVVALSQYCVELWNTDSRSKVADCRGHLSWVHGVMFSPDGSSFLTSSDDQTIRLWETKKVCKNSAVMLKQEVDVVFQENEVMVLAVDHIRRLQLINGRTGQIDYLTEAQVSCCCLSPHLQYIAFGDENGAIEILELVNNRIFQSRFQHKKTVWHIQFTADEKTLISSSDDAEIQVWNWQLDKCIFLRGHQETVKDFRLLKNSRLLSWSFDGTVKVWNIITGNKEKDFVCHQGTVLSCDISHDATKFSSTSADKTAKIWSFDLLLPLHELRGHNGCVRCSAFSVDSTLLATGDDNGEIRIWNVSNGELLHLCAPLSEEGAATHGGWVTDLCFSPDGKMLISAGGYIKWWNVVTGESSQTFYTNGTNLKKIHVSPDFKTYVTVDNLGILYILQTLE
Take `Brc1ccc(/C=N/N2CCN(C3c4ccccc4-c4ccccc43)CC2)s1`: the activity change, negative = activation was 4.14%. The figure for `Cc1cc(NC(=O)c2cccc(N3C(=O)CCC3=O)c2)no1` is 4.77%; for `COc1ccc(C2CC(c3ccccc3)Nc3ncnn32)cc1` (stereo unspecified) it is 8.21%. In the case of `CC1COc2ccccc2N1C(=O)c1cccnc1Cl` (stereo unspecified) it was 6.25%; in that of `CC(=O)CCC(=O)c1ccc2ccccc2c1`, 13.2%; in that of `N#CC1(C#N)C(C(=O)C23CC4CC(CC(C4)C2)C3)C12CCOCC2` (stereo unspecified), 6.87%.

For the compound `O=C(Nc1cccc(-c2nc3ccccc3[nH]2)c1)c1ccc(C(=O)Nc2cccc(-c3nc4ccccc4[nH]3)c2)cc1`, the activity change, negative = activation was -23.1%. In the case of `O=C(Nc1ccccc1F)c1ccccc1-c1ccccc1` it was 4.47%; in that of `O=C(CN1C(=O)C2C3C=CC(C3)C2C1=O)NCCc1ccccc1Cl` (stereo unspecified), 10.8%.

Consider `CN(C)S(=O)(=O)c1ccc(C(=O)NCCN=C2NS(=O)(=O)c3ccccc32)cc1`, for which the activity change, negative = activation was 4.07%.

In the case of `COc1cccc(C(=O)Nc2ccc(N3CCCC3)cc2)c1`, the activity change, negative = activation is 7.29%.

As for `CCOCCCNC(=O)c1c[nH]c2cc(C)ccc2c1=O`, the activity change, negative = activation is 13.4%. The figure for `O=c1[nH]cnc2c1c(-c1ccccc1)cn2-c1ccc(F)cc1` is 10.9%; for `CC(=O)NC(=S)NNC(=O)c1ccc(Br)cc1` it is 17.7%. In the case of `O=c1[nH]c2c(c(=O)n1Cc1ccccc1)CCC2` it was 11%; in that of `CC(C)OCCCNC(=S)N1CCC(C(=O)c2ccc3c(c2)OCCO3)CC1`, 17.5%.

With `COc1ccc2c(c1)CCNC2Cc1ccc(OC)c(O)c1` (stereo unspecified), the activity change, negative = activation is 12.2%. In the case of `CC(C)N1CCC(NC(=O)Nc2ccccc2)CC1` it was 9.51%; in that of `COc1ccc(C2c3ccc(O)cc3Oc3ncn(CCCO)c(=N)c32)cc1OC` (stereo unspecified), 0.56%. The figure for `O=C(CCc1ccccc1)NNC(=O)c1ccc(Br)cc1` is 5.47%. The figure for `C=C(C)C(=O)Nc1cccc(C2=NOC3(C2)C[C@H](C(N)=O)N(C(=O)C(c2ccccc2)c2ccccc2)C3)c1` (stereo partly specified) is -78.6% (active).
